An excerpt weighted towards active compounds, which were near 1.5% of everything screened.
FBPA coupling cs: qHTS Assay for Inhibitors of Fructose-1,6-bisphosphate Aldolase from Giardia Lamblia: Coupling assay counterscreen | AID 2472, 2010 | coupling enzyme system counterscreen, AmpLite Red fluorescence | activity change, negative = inhibition, % at 58.2 µM, hits read low | 0.67% of 290,000 active; in the data active = activity change below about -30%
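Final compound at 57.5 uM, incubated 10 min at RT with coupling enzyme reagent (glyceraldehyde-3-phosphate), then 20 min with substrate and AmpLite Red detection. Fluorescence read at 525/598 nm; tests interference with the coupling assay, not aldolase inhibition.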
rTrxR1 inhibitor: qHTS Assay for Inhibitors of Mammalian Selenoprotein Thioredoxin Reductase 1 (TrxR1): qHTS; Thioredoxin reductase 1, cytoplasmic (Rattus norvegicus), O89049; recombinant rTrxR1, NADPH fluorescence consumption, selenite substrate; Potency, µM (titrated, usually from 114 µM), actives largely listed as inhibitors; 1% of 390,000 active; AID 588453, 2011; note: nearly all actives have a fitted effect of over 65% in size
Target sequence (O89049 whole entry, looked up): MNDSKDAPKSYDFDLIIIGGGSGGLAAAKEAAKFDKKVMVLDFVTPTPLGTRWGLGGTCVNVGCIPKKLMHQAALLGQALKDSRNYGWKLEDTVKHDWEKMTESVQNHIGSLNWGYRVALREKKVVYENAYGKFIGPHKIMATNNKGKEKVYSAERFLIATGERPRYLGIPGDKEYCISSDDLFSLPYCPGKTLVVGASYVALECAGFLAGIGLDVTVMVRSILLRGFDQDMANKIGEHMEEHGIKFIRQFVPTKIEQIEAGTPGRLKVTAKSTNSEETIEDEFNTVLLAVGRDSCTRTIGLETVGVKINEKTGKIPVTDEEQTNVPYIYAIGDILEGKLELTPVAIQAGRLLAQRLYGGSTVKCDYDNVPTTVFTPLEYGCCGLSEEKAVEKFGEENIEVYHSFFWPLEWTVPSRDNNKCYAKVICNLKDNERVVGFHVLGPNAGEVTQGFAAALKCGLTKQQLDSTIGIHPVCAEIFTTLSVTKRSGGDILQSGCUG
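Rat TrxR1 (90 nM in the dispensed reagent) was pre-reduced with 400 uM NADPH for 5 min at room temperature, then incubated with compound for 15 min. After 400 uM selenite was added, NADPH fluorescence (Ex 340/Em 450 nm) was followed for 8 min.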
TrxR1 substrate: qHTS Assay for Substrates of Mammalian Selenoprotein Thioredoxin Reductase 1 (TrxR1): qHTS; Thioredoxin reductase 1, cytoplasmic (Rattus norvegicus), O89049; purified TrxR1 substrate turnover, NADPH consumption readout; Potency, µM (doses to about 114 µM); 0.01% of 390,000 active; AID 588456, 2011; note: nearly all actives have a fitted effect of over 50% in size
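Rat TrxR1, dispensed at 90 nM, was prereduced with 400 uM NADPH (final) for 5 min at ~22 deg C, then incubated with compound 15 min before 400 uM selenite. A first-read NADPH fluorescence drop versus no-compound background flagged substrates.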
Eya2 phos inh: qHTS Assay for Inhibitors of the Phosphatase Activity of Eya2; AID 488837, 2010; recombinant Eya2, OMFP fluorescence dephosphorylation (OMFP is methylfluorescein phosphate); Protein phosphatase EYA2 (Homo sapiens), O00167; Potency, µM (top dose mostly 76.9 µM), most hits filed as inhibitors; 0.006% of 330,000 active
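Eya2 protein (added as 0.2 uM solution) was preincubated with compound for 10 min at ambient temperature in 50 mM HEPES pH 7.5, 50 mM NaCl, 5 uM MgCl2, 0.05% BSA, 1 mM DTT. OMFP (added at 50 uM) then reacted 10 min; fluorescence read at 485/525 nm.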
mIDH1 inhibitor: qHTS for Inhibitors of mutant isocitrate dehydrogenase 1 (IDH1): qHTS | Isocitrate dehydrogenase [NADP] cytoplasmic (Homo sapiens), O75874 | IDH1-R132H enzyme, NADPH consumption, diaphorase/resazurin fluorescence | Potency, µM (titrated, usually from 76.6 µM), actives largely listed as inhibitors | 0.093% of 390,000 active; note: nearly all actives have a fitted effect of over 65% in size
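IDH1-R132H (0.5 ug/mL dispensed) in pH 7.5 Tris buffer was preincubated 30 min with compound, then given a substrate mix of 0.016 mM NADPH and 2 mM alpha-KG for 80 min at room temperature; remaining NADPH was read by diaphorase/resazurin fluorescence.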
Numbers stand for hits; - = inactive; ? = inconclusive; . = no result given; ! = not active in a repeat; [ ] = another dose, or the depositor's remark. Unless noted, calls come from the whole dose curve; as a rule, active = well fitted curve in the direction sought with a large enough effect; inconclusive = small, poorly fitted or top-dose-only effect, or another doubt; inactive = no such curve, though single readings can be large; an effect the other way counts as inactive or inconclusive.

SMILES	FBPA coupling cs	rTrxR1 inhibitor	TrxR1 substrate	Eya2 phos inh	mIDH1 inhibitor
CCCCCCCCN1[C@@H](CC(=O)OC)c2ccc(/C=C/C(=O)OC)cc2S1(=O)=O	.	-	-	.	.
Cc1cc(C)c2nccc(C)c2c1	.	-	-	.	.
COc1ccc(NC(=S)Nc2ncccc2C)c(OC)c1	-	1.8µM	-	-	-
COc1ccc(CNC(=O)CCS(=O)(=O)c2cccc3nonc23)cc1	-	11.2µM	-	-	-
NC(=S)NCCCC(N)C(=O)O (centres undefined)	.	-	.	.	.
O=C(Nc1ncnc2nc[nH]c12)c1ccccc1	.	-	-	.	.
CS(=O)(=O)c1nc(-c2ccccc2)cc(C(F)(F)F)n1	-	18µM	-	-	-
CCCCc1cc2c(cn1)=C(OC(=O)c1cccs1)C(C)(OC(=O)CC)C(=O)C=2 (centres undefined)	-	.	.	.	.
COc1ccc(C(=O)N2CCN(Cc3cc(OC)c(O)c(OC)c3)CC2)cc1OC	-	25µM	-	-	-
CCOC(=O)c1sc2nc(-c3ccco3)c3c(c2c1N)CC(C)(C)OC3	-	7.9µM	-	-	-
CC(=O)NC(c1ccco1)c1cc(Br)c2cccnc2c1O (centres undefined)	.	.	.	-	.
Cc1ccc(CNC(=O)COC(=O)c2ccccc2OCC(=O)Nc2ccc(Br)cc2)cc1	.	-	-	.	.
O=C(O)C1C2CCC(O2)C1C(=O)Nc1ccc(O)cc1 (centres undefined)	-36	-	-	-	-
Cc1cc(S(=O)(=O)N2CCOCC2)ccc1OCC(=O)NCc1ccco1	-	-	-	-	-
COc1cccc(OC)c1-c1cc(CCCc2cc(-c3c(OC)cccc3OC)nc3ccccc23)c2ccccc2n1	.	-	-	.	.
O=[N+]([O-])c1cccc(C2Nc3cccc4cccc(c34)N2)c1	-	50.1µM	-	-	-
O=C(CSc1ncnc2scc(-c3ccc(Cl)cc3)c12)NCc1ccc2c(c1)OCO2	-33	-	-	-	-
COc1cccc(C2C(C(=O)c3cc4ccccc4o3)=C(O)C(=O)N2CCN2CCOCC2)c1 (centres undefined)	-	?	-	-	-
CSCC[C@H](NC(=O)[C@H](Cc1c[nH]c2ccccc12)NC(=O)CCNC(=O)OC(C)(C)C)C(=O)N[C@@H](CC(=O)O)C(=O)N[C@@H](Cc1ccccc1)C(N)=O	-	.	.	.	.
O=C(COC(=O)c1cc(-c2ccco2)nc2ccccc12)NCc1ccccc1	-	44.7µM	-	-	-
O=C(N/N=C1\C/C(=N\NC(=O)c2ccncc2)c2ccccc21)c1ccncc1	-34	-	-	-	-
CN(C)S(=O)(=O)c1cccc(N=C2NN=C(c3ccccc3)CS2)c1	-	-	-	-	40µM
COc1cccc(C(=O)CC2c3c(c(Br)c4c(c3OC)OCO4)CCN2C)c1 (centres undefined)	-	.	.	.	.
O=C1NC(=S)NC1=Cc1ccco1	.	7.9µM	-	.	-
O=C(CC(Nc1cccc(Cl)c1Cl)C(=O)O)c1ccccc1 (centres undefined)	-	40µM	-	-	-
SMILES	FBPA coupling cs	rTrxR1 inhibitor	TrxR1 substrate	Eya2 phos inh	mIDH1 inhibitor
Cc1ccc(C2=NOC(=O)/C2=C\c2ccc(C)o2)cc1	-	-	-	-	-
COc1ccc(C2C(C#N)=C(N)N(N(C)C)C3=C2C(=O)CC(C)(C)C3)cc1 (centres undefined)	-	-	-	-	-
C=CC(=O)N1C/C(=C/c2ccc(Cl)cc2)C(=O)/C(=C\c2ccc(Cl)cc2)C1	.	?	-	.	?
CCCCS(=O)(=O)/C=C\C=C/S(=O)(=O)CCCC	-	3.5µM	-	-	-
Cc1cc(N)ccc1N1CCCC1	-	13µM	-	-	-
CC(C)c1ccc(/C=C/C(=O)Nc2nn[nH]n2)cc1	-	.	.	-	.
O=C(c1ccco1)N1CCN(Cc2c(Cl)cccc2Cl)CC1	-	-	-	-	-
COC(=O)CCC(=O)OC1(C)C(=O)C2=CN(CC(C)C)C(c3ccc(OC)cc3)=CC2=C(Br)C1=O (centres undefined)	-40!	.	.	-	.
CCOc1ccc(CC(=N)C2=C(O)CC(C)(C)CC2=O)cc1OCC	-	-	-	-	-
CC(C)(C)n1ncc2c(=O)n(Cc3c(F)ccc(F)c3Cl)cnc21	.	-	-	.	.
Cc1c(CC(=O)N2CCCCC2)c(=O)oc2cc(O)ccc12	.	56µM	-	.	-
CC[N+]1(CC(=O)c2ccc(Br)cc2)CCCCC1	.	-	-	.	.
CCOc1cc(/C=C2\CCCc3c2nc2ccccc2c3C(=O)O)ccc1OC	-	79µM	-	?	-
O=c1c(-c2ccc(O)cc2)coc2cc(O)cc(O)c12	-	-	-	-	-
COC(=O)C1(CCSC)NC(c2ccccc2F)C2C(=O)N(c3ccc4c(c3)OCCO4)C(=O)C21 (centres undefined)	-	-	-	-	-
C/C=C\C=C/C(=O)Nc1cccc(C2=NOC3(C2)C[C@H](C(N)=O)N(C(=O)CC)C3)c1 (some centres undefined)	-	14.1µM	-	-	-
O=C1C=CC2(C=C1)O[C@H](Cc1ccccc1)[C@@H](Cc1ccccc1)O2	.	0.89µM	-[11.4 µM]	.	-
C=CCN1C=C2C(=O)C(C)(OC(=O)CCC(=O)OC)C(=O)C=C2C=C1C1CC1 (centres undefined)	-41	-	-	-	-
CN(C)S(=O)(=O)c1cc(NC(=O)COC(=O)/C=C/c2ccco2)ccc1Cl	-	3.5µM	-	-	-
Cc1ccc(N2C(=O)[C@@H]3C(c4cccnc4)=NO[C@@H]3C2=O)cc1	-	45µM	-	-	-
COC(=O)C1CCN(c2cc(=O)n(-c3ccc(OC)cc3)c(=O)[nH]2)CC1	-	28µM	-	-	-
COc1cc2nc(NC3CCN(C)CC3)nc(NC3CCN(C)CC3)c2cc1OC	.	-	-	.	.
Nc1c(C(=O)NC2CC2)sc2nc3c(c(-c4ccco4)c12)CC/C3=C/c1ccco1	-35	?	-	-	-
Cc1nnc(N/N=C\c2ccc(-c3ccccc3[N+](=O)[O-])o2)n1N	-65	-	?	-	-
COc1cc(NC(=O)O[C@@H]2C(=O)c3cc(Br)ccc3O[C@H]2c2ccc3c(c2)OCO3)cc(OC)c1OC	-	.	.	.	.
CC(=O)c1sc(N/N=C2\CC3CC2C(C)C3(C)C)nc1C (centres undefined)	-	11.2µM	-	-	-
CC(C)Cn1c(N)c(S(=O)(=O)c2cccs2)c2nc3ccccc3nc21	-31.2	-	-	-	?
Cc1cc(C)c(C#N)c(SCc2ccc(F)cc2)n1	-	-	-	-	-
NC(=O)c1sc2nc3c(c(-c4ccco4)c2c1N)CCC3	-	-	-	-	-
CC(Nc1cccc2ccccc12)C(=O)N/N=C/c1ccc([N+](=O)[O-])cc1 (centres undefined)	-46	-	-	-	-
